Laboratory results published in the antibiotic and cytotoxicity screens of Wong et al. (2023).
Out of some 39,000 compounds screened, about 500 (1.3%) were called active. This is one part of a sample in which actives are shown more often than they occur.

What follows are compounds tested on S. aureus RN4220 (assay: growth inhibition call (relative growth <= 0.2)). Conditions: 50 µM.

Row | Structure (SMILES) | growth inhibition call
1 | O=C(CN1CCNCC1)c1ccc(F)cc1 | inactive
2 | C=CC[C@@H](CC(=O)N[C@H](CO)Cc1ccccc1)C(=O)N[C@H](C)COC(=O)[C@@H](CC=C)CC(=O)OC(C)(C)C | inactive
3 | N=C(N)c1ccc(OCCCCCOc2ccc(C(=N)N)cc2)cc1.O=S(=O)(O)CCO.O=S(=O)(O)CCO | active
4 | O=C1OC2(c3ccccc31)c1cc(I)c(O)c(I)c1Oc1c2cc(I)c(O)c1I | active
5 | O=C(O)c1c(Br)c(Br)c(Br)c(Br)c1-c1c2ccc(=O)cc-2oc2cc(O)ccc12 | active
6 | O=C(C[C@H]1CC[C@H]2[C@@H](COC[C@@H](O)CN2C(=O)Nc2ccc(Cl)c(Cl)c2)O1)NCc1ccncc1 | inactive
7 | C[C@@H]1CN([C@@H](C)CO)C(=O)Cc2cc(NC(=O)Cn3cnnn3)ccc2O[C@H]1CN(C)S(=O)(=O)c1cccs1 | inactive
8 | O=C(C[C@H]1C[C@@H]2c3cc(NS(=O)(=O)c4ccc(F)cc4)ccc3O[C@@H]2[C@@H](CO)O1)NCc1ccncc1 | inactive
9 | Nc1ccn([C@@H]2O[C@H](CO)[C@@H](O)C2(F)F)c(=O)n1 | inactive
10 | C[C@H]1CN([C@@H](C)CO)C(=O)c2cc(C#CCN(C)C)cnc2O[C@@H]1CN(C)C(=O)Nc1cccc(F)c1 | inactive
11 | COC1(NC(=O)C2SC(=C(C(N)=O)C(=O)O)S2)C(=O)N2C(C(=O)O)=C(CSc3nnnn3C)CSC21 (configuration not stated) | active
12 | C[C@@H]1CN([C@@H](C)CO)C(=O)c2cccc(NC(=O)C3CCCCC3)c2O[C@H]1CN(C)C(=O)Nc1ccc(C(F)(F)F)cc1 | inactive
13 | Cl.Cl.N=C(NCCCCCCNC(=N)NC(=N)Nc1ccc(Cl)cc1)NC(=N)Nc1ccc(Cl)cc1 | active
14 | Cc1ccc(S(=O)(=O)N(C)C[C@H]2Oc3c(NS(=O)(=O)c4cn(C)cn4)cccc3C(=O)N([C@@H](C)CO)C[C@H]2C)cc1 | inactive
15 | Nc1nnc(CC(=O)N2CCCCC2)o1 | inactive
16 | C=CCNC1=C2C[C@H](C)C[C@H](OC)[C@@H](O)[C@H](C)/C=C(\C)[C@H](OC(N)=O)[C@H](OC)/C=C/C=C(\C)C(=O)NC(=CC1=O)C2=O | inactive
17 | C[C@H]1CN([C@@H](C)CO)C(=O)c2c(c3ccccc3n2C)-c2ccccc2CO[C@H]1CN(C)C(=O)Nc1cccc(F)c1 | inactive
18 | COc1ccc(S(=O)(=O)N(C)C[C@@H]2Oc3c(NC(=O)C4CC4)cccc3C(=O)N([C@@H](C)CO)C[C@@H]2C)cc1 | inactive
19 | C[C@H](CO)N1C[C@H](C)[C@H](CN(C)C(=O)CN(C)C)Oc2cc(C#Cc3ccc(F)cc3)ccc2S1(=O)=O | inactive
20 | Cc1cc(=O)[n+]2cccc(O)c2[nH]1 | active
21 | C[C@H](CO)N1C[C@H](C)[C@@H](CN(C)C(=O)NC2CCCC2)Oc2cc(Br)ccc2S1(=O)=O | inactive

Row | Structure (SMILES) | growth inhibition call
22 | CCN(CC)c1ccc(N2CC=C[C@@]34O[C@@H]5C=CCCOC(=O)[C@@H]5[C@H]3C(=O)N([C@@H](C)CO)[C@@H]4C2=O)cc1 | inactive
23 | C[C@@H]1CCCCO[C@@H](CN(C)Cc2ccncc2)[C@@H](C)CN([C@@H](C)CO)C(=O)c2cc(NC(=O)Nc3ccc4c(c3)OCO4)ccc2O1 | inactive
24 | COCCn1c(=NN)[nH]c2ccsc2c1=O | inactive
25 | C=C(NC(=O)C(=C)NC(=O)c1csc(C2=NC3c4csc(n4)C4NC(=O)c5csc(n5)C(C(C)(O)C(C)O)NC(=O)C5CSC(=N5)C(=CC)NC(=O)C(C(C)O)NC(=O)c5csc(n5)C3(CC2)NC(=O)C(C)NC(=O)C(=C)NC(=O)C(C)NC(=O)C(C(C)CC)NC2C=Cc3c(C(C)O)cc(nc3C2O)C(=O)OC4C)n1)C(N)=O (configuration not stated) | active
26 | Cc1noc(C)c1NC(=O)Nc1ccc2c(c1)C(=O)N([C@@H](C)CO)C[C@@H](C)[C@@H](CN(C)C(=O)Nc1ccccc1)OCCCC[C@@H](C)O2 | inactive
27 | C[C@@H]1CN([C@@H](C)CO)C(=O)Cc2cc(NC(=O)CCCN(C)C)ccc2O[C@H]1CN(C)S(C)(=O)=O | inactive
28 | CC(C)(O/N=C(\C(=O)N[C@@H]1C(=O)N2C(C(=O)O)=C(C[n+]3ccccc3)CS[C@H]12)c1csc(N)n1)C(=O)O | inactive
29 | Cc1ccnc(NC(=O)Cn2cnc3c2c(=O)n(C)c(=O)n3C)c1 | inactive
30 | O=C(Nc1ccccc1)c1ccccc1O | active
31 | C[C@H]1CCCCO[C@H](CN(C)C(=O)C2CCCCC2)[C@@H](C)CN([C@@H](C)CO)C(=O)c2cc(NC(=O)c3ccccc3)ccc2O1 | inactive
32 | CC1(C)[C@@H](OC(=O)CCC(=O)O)CC[C@@]2(C)[C@H]1CC[C@]1(C)[C@H]2C(=O)C=C2[C@@H]3C[C@@](C)(C(=O)O)CC[C@]3(C)CC[C@]21C | inactive
33 | C[C@@H]1CN([C@@H](C)CO)C(=O)Cc2cc(NC(=O)NC3CCCCC3)ccc2O[C@H]1CN(C)S(C)(=O)=O | inactive
34 | C[C@@H]1CN([C@H](C)CO)C(=O)c2ccccc2-c2ccccc2CO[C@@H]1CN(C)Cc1ccccc1C(F)(F)F | inactive
35 | O=C(Nc1ccc(-c2nc3ccc(NC(=O)c4ccc(Cl)cc4)cc3[nH]2)cc1)c1ccc(Cl)cc1 | inactive
36 | CCn1cc(C(=O)O)c(=O)c2ccc(C)nc21 | inactive
37 | C[C@H]1CCCCO[C@H](CN(C)CC2CCCCC2)[C@@H](C)CN([C@@H](C)CO)C(=O)c2cc(NC(=O)Nc3cccc4ccccc34)ccc2O1 | inactive
38 | COc1ccc2c3c(n(c2c1)C)[C@@H](CO)N(Cc1ccccc1F)C[C@]13CN(C1)C(=O)C1CCOCC1 | inactive
39 | CC(=O)N1[C@H](CNC(=O)CN2CCOCC2)[C@H](c2ccccc2)[C@@H]1CO | inactive
40 | CNC[C@@H]1OCCCC[C@H](C)Oc2ccc(NC(=O)Nc3ccc(C(F)(F)F)cc3)cc2C(=O)N([C@H](C)CO)C[C@H]1C | active
41 | COc1ccc2c3c([nH]c2c1)[C@@H](CO)N(C[C@]13CN(C1)S(=O)(=O)c1cccs1)C(=O)c1ccccc1 | inactive
42 | COc1ccc(C2=C(N)C(=O)NC2=O)cc1OC | inactive

Row | Structure (SMILES) | growth inhibition call
43 | O=C1O[C@H](c2ccccc2)[C@H](c2ccccc2)N2[C@H]1[C@@H](C(=O)O)[C@]1(C(=O)Nc3ccc(C#CC4=CCCCC4)cc31)[C@H]2c1ccc(O)cc1 | active
44 | O=C1NC2=C(C(=O)OC2)[C@H](c2ccccc2)N1 | inactive
45 | CC1c2cccc(O)c2C(=O)C2=C(O)C3(O)C(=O)C(C(N)=O)=C(O)C(N(C)C)C3C(O)C21.Cl (configuration not stated) | inactive
46 | Cc1noc(C)c1NC(=O)Nc1ccc2c(c1)C(=O)N([C@H](C)CO)C[C@H](C)[C@H](CN(C)C(=O)Nc1ccc(C(F)(F)F)cc1)O2 | active
47 | COc1ccc(C#Cc2ccc3c(c2)O[C@@H](CN(C)S(=O)(=O)c2ccccc2F)[C@H](C)CN([C@H](C)CO)S3(=O)=O)cc1 | inactive
48 | Cc1ccccc1[C@@H](c1ncccc1C)N(C)C(=O)C1CCN(CCOc2ccc3ccccc3c2)CC1 | inactive
49 | C[C@H]1CN([C@@H](C)CO)C(=O)Cc2cc(NS(C)(=O)=O)ccc2O[C@@H]1CN(C)C(=O)Nc1ccc(C(F)(F)F)cc1 | inactive
50 | COc1ccc(NC(=O)N(C)C[C@H]2OCCCC[C@H](C)Oc3ccc(NC(=O)NC4CCCCC4)cc3C(=O)N([C@@H](C)CO)C[C@H]2C)cc1 | inactive
51 | CN1C(=O)c2cc(NC(=O)C3CCC3)ccc2OC[C@@H]2O[C@H](CC(=O)NCCc3ccncc3)CC[C@@H]21 | inactive
52 | C[C@@H]1CN([C@@H](C)CO)C(=O)c2ccccc2-c2ccccc2CO[C@@H]1CN(C)Cc1ccccc1C(F)(F)F | inactive
53 | Cc1noc(C)c1NC(=O)Nc1ccc2c(c1)C(=O)N([C@H](C)CO)C[C@@H](C)[C@@H](CN(C)C(=O)Nc1ccc(C(F)(F)F)cc1)O2 | inactive
54 | CC(Cc1cccc(C(F)(F)F)c1)NCCOC(=O)c1ccccc1.Cl (configuration not stated) | inactive
55 | CO[C@@H]1CN(C)C(=O)c2ccc(NC(=O)Nc3ccccc3F)cc2OC[C@@H](C)N(Cc2ccccc2C(=O)O)C[C@H]1C | inactive
56 | C[C@H]1CN([C@@H](C)CO)S(=O)(=O)c2ccc(C#CC(C)(C)O)cc2O[C@H]1CN(C)Cc1ccc(F)cc1 | inactive
57 | C[C@@H]1[C@@H](c2ccccc2)OC(=O)[C@@H]2[C@H]3C(=O)N([C@@H](C)CO)[C@@H]4C(=O)N(Cc5ccccc5)CC=C[C@]34O[C@@H]2/C=C/CCC(=O)N1C | inactive
58 | Nc1nnnn1-c1ccccc1 | active
59 | C[C@H]1OC(=O)c2c(O)ccc(O)c2[C@H]1O | inactive
60 | CO[C@@H]1CN(C)C(=O)c2cc(NC(=O)C3CC3)ccc2OC[C@H](C)N(C(=O)CN2CCOCC2)C[C@H]1C | inactive
61 | C[C@@H]1CCCCO[C@H](CN(C)S(=O)(=O)c2cn(C)cn2)[C@H](C)CN([C@H](C)CO)C(=O)c2cc(N(C)C)ccc2O1 | inactive
62 | Nc1nc(/C(=N/O)C(=O)N[C@@H]2C(=O)N3C(C(=O)O)=C(/C=C4\CCN([C@@H]5CCNC5)C4=O)CS[C@H]23)ns1 | inactive
